Glioma ERSR ind – induces the endoplasmic reticulum stress response in human glioma cells. hit rate 0.02% among 420,000. U87-MG GRP78 promoter luciferase reporter, 16 h. Potency, µM, usual class: activators; also: series mostly up to about 76 µM; nearly all actives have a fitted effect of over 35% in size
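Stably transfected U87-MG glioma cells carrying a GRP78-based luciferase sensor; 16 h compound incubation. Luminescence end-point read 10 min after Bright-Glo addition at room temperature.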
aSyn rescue – rescues yeast growth from alpha-synuclein toxicity; Yeast expressing alpha-synuclein, growth rescue, BacTiter-Glo, 24 h; Potency, µM (highest dose often 46.1 µM), hits mostly activators; hit rate 0.14% among 370,000; AID 652106; also: nearly all actives have a fitted effect of over 65% in size
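Readout is rescue of growth in alpha-synuclein-expressing yeast, so inhibitors of toxicity appear as activators. Growth after 24 hr at 30 deg C in galactose medium is quantified by luminescence.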
Abeta yeast res – restores growth of yeast expressing A-beta42 peptide; hit rate 0.063% among 410,000; yeast expressing A-beta42, growth rescue, OD600, 48 h; response scale: 0% DMSO, 100% iron-clioquinol control; Potency, µM (doses to about 46.1 µM), most hits filed as activators; AID 1347071; also: nearly all actives have a fitted effect of over 55% in size
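Growth rescue measured by 600 nm absorbance after 48 h yeast culture at 30 C with compound. Values normalized between DMSO and an equimolar ferric chloride plus clioquinol control.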
AT treatment – potential ataxia-telangiectasia treatment; F2112 A-T fibroblasts, KAP-1 phosphorylation AlphaLISA; neocarzinostatin DNA damage 30 min before lysis; Potency, µM (series often up to 57.5 µM), hits mostly activators; hit rate 0.19% among 320,000; also: nearly all actives have a fitted effect of over 45% in size
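hTERT-immortalized A-T patient fibroblasts (F2112), 500 cells/well in OPTI-MEM, 1% FBS, got compounds for 60 min, then NCS for 30 min at 37C. Lysates were then assayed for phospho-KAP-1 by AlphaLISA (anti-pKAP1 donor, anti-KAP1 acceptor beads), 6 hr at 25C.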
TDP43 rescue – rescues yeast growth from TDP-43 toxicity. TDP-43 expressing yeast growth rescue, BacTiter-Glo, 24 h. Potency, µM (doses to about 46.1 µM), hits mostly activators. hit rate 1.8% among 410,000. AID 652104; also: nearly all actives have a fitted effect of over 50% in size
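Yeast expressing TDP-43 (pregrown in raffinose, seeded at OD600=0.02 in galactose medium) exposed to compounds 24 hr at 30 deg C. Growth read by BacTiter-Glo luminescence; rescue of toxicity appears as increased signal.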
Mito fusion yeast – inhibitors of mitochondrial division or activators of mitochondrial fusion | AID 485298 | Potency, µM (titrated, usually from 46.1 µM), hits mostly activators | hit rate 0.23% among 320,000 | S. cerevisiae fusion-defective mutant growth rescue, CellTiterGlo 48 h; also: nearly all actives have a fitted effect of over 45% in size
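Luminescent cell viability in 1536-well qHTS format served as the measure of rescued growth in ts fusion-mutant S. cerevisiae cultured on non-fermentable YPEG for 48 hours at 37C.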
Hits are given with their value; 0 = inactive; ? = inconclusive; - = no result given; [ ] = remark or other dose. A selection: hits, their analogues and other compounds. The true share with any hit is near 2.1%. Calls follow the shape of the dose curve; as a rule, active = well fitted curve in the direction sought with a large enough effect; inconclusive = small, poorly fitted or top-dose-only effect, or another doubt; inactive = no such curve, though single readings can be large; an effect the other way counts as inactive or inconclusive.

SMILES	Glioma ERSR ind	aSyn rescue	Abeta yeast res	AT treatment	TDP43 rescue	Mito fusion yeast
CCOc1ccc(C(=O)CC(C(=O)O)N2CCCCC2)cc1 (configuration not stated)	0	0[1.84 µM]	0	0	35.5µM	0
CCc1c(C)sc(NC(=S)Nc2cccnc2)c1C(=O)OC	0	0	0	0	25µM	0
Cc1ccc(-c2ccnc(-n3ncc(C(=O)NC[C@@H]4CCCN5CCCC[C@H]45)c3C3CC3)n2)o1	0	-	-	-	-	-
COC(=O)C1=C(C)N(c2ccc(Cl)c(Cl)c2)C(=O)C1	0	0	0	0	12.6µM	0
Cc1ccc(N=Nc2ccc(O)c3ncccc23)cc1C	0	?	0	0	28µM	0
CCOC(=O)c1c(NC(=O)COc2ccc(Cl)cc2Cl)sc2c1CCCCC2	0	-	0	-	0	-
CC(=O)NC(c1cccc(F)c1)c1nc(-c2cc3ccccc3o2)cs1 (configuration not stated)	0	0	0	-	?	-
COc1cc(=O)n2c(c1C(=O)NC(C)c1ccco1)CCN(Cc1cc(C)ccc1C)CC2 (configuration not stated)	0	-	-	-	-	-
CC(O)(COc1ccccc1)c1ccc2c(c1)CN(Cc1ccccn1)CCO2 (configuration not stated)	0	-	-	-	-	-
O=C(Cn1nc(C(=O)O)c2ccccc2c1=O)Nc1ccc2c(c1)C(=O)c1ccccc1C2=O	-	-	-	0	-	0
Cc1ccc(OCC(=O)Nc2ccc3nc(SCCOc4ccccc4)sc3c2)cc1	0	-	0	-	0	-
Cc1oc(-c2cccc(NC(=O)c3ccccn3)c2)nc1CNC(=O)c1ccc(C(F)(F)F)cc1	0	-	-	-	-	-
Cc1nc2sccn2c1CN1CCOc2ccc(CN3C[C@@H](C)O[C@@H](C)C3)cc2C1	0	-	-	-	-	-
O=C(/C=C/c1cccc(Cl)c1)NCc1cccs1	0	0	0	0	18µM	0
C[C@@H]1CN(Cc2ccc3c(c2)CN(Cc2cccc(O)c2)CCO3)C[C@H](C)O1	0	-	-	-	-	-
Cc1ncc2c(c1CNC(=O)c1ccccc1F)CCN(C(=O)c1ccccc1-n1cccn1)C2	0	-	-	-	-	-
Cc1ccc(-n2nnnc2-c2cccc(C)c2)cc1	0	0	0	0	20µM	0
CCCCN(Cc1ccccc1)C(=O)CN(C)S(=O)(=O)c1ccc2c(c1)c(=O)n(C)c(=O)n2C	0	-	0	-	0	-
Cc1nc(-c2ccc(S(=O)(=O)NCc3ccc(OC(C)C)cc3)cc2)co1	0	0	0	-	?	-
CCC(=O)Nc1nc(-c2ccccc2)ns1	0	-	0	0	8.9µM	0
CCCN1C(=O)C(O)(CC(=O)c2ccc(CC)cc2)c2ccccc21 (configuration not stated)	0	-	0	-	0	-
NC(=O)[C@@H]1CC2(CC(c3cccc(NC(=O)CC(c4ccccc4)c4ccccc4)c3)=NO2)CN1C(=O)COc1ccc(Cl)cc1 (some centres not stated)	0	0	0	35.5µM	0	0
Cc1cc(Nc2cccc(C(=O)O)c2)n2nc(C)nc2n1	0	-	0	-	0	-
COc1ccc(C(=O)Nc2cccc(OC(=O)c3ccc(C)c(C)c3)c2)cc1	0	0	0	0	0	0
COCCN=c1scc(-c2cccs2)n1/N=C/c1ccc(O)c(O)c1O	0	0	0	0	?	0
SMILES	Glioma ERSR ind	aSyn rescue	Abeta yeast res	AT treatment	TDP43 rescue	Mito fusion yeast
O=C(Nc1ccc(Br)cc1F)C1CCN(c2nc3ccccc3[nH]2)CC1	0	-	0	-	0	-
CC(C)C[C@H](NC(=O)C1(c2ccccc2)CCN(C(=O)[C@H]2CSCN2C(=O)OC(C)(C)C)CC1)C(=O)O	0	0	0	0	0	0
Cn1c(N)c(C(C[N+](=O)[O-])c2c(F)cccc2Cl)c(=O)n(C)c1=O (configuration not stated)	0	0	0	0	11µM	0
CN(CCO)C(=O)c1cn(C2CCN(Cc3ccc4ccccc4c3)CC2)nn1	0	-	-	-	-	-
CCOC(=O)c1cnn(-c2ccc(C(=O)Nc3cccc(C(C)=O)c3)cc2)c1N	0	-	0	-	0[9.22 µM]	-
Cc1nc(-c2ccccn2)nc(SCC(=O)c2ccc(F)cc2)c1Cl	0	?	0	0	11.2µM	0
COc1ccc(C(=O)O/N=C(\N)c2ccc(OC)c(OC)c2)c(OC)c1	0	0	0	0	?	0
N#Cc1ccccc1OCC(=O)Nc1nc(-c2ccccn2)cs1	0	?	?	-	25.1µM	-
CC(=O)Nc1nc(-c2ccc(Cl)cc2)ns1	0	0	0	0	13µM	-
CC(C)C(=O)Nc1nc(-c2ccccc2)ns1	0	0	?	0	13µM	0
Cc1nc(N2CCCCC2)c2c(-c3cccs3)csc2n1	0	0	0	0	15.8µM	0
Cc1ccc(N2CCN(C(=O)c3cccc([N+](=O)[O-])c3)CC2)cc1Cl	0	0	?	0	13µM	0
S=c1[nH]nc(-c2ccc(Cl)cc2)n1-c1ccc(Cl)cc1	0	0	10µM	0	0	0
COc1ccc(C(=O)n2nc(C)cc2Nc2ccccc2)cc1	0	0	0	0	35µM	0
Cc1ccc(-c2ccc(CN3C(C)C(=O)N(Cc4cn(CCC5OCCO5)nn4)CCS3(=O)=O)cc2)cc1 (configuration not stated)	0	0	0	-	0	-
COCc1c(C(=O)N2CCN(C3CCCC3)CC2)cnn1-c1ncc2c(n1)-c1ccccc1CCC2	0	-	-	-	-	-
NC(=S)NN=C1c2ccccc2-c2ccccc21	0	0	0	0	18µM	0
O/N=C/c1ccc(OCc2ccccc2)c(Br)c1	0	0	0	0	12.6µM	?
Cc1nc(CNS(=O)(=O)c2ccc3ccccc3c2)cs1	0	0	0	0	14µM	0
CCN1C(=O)S/C(=C/c2cn(C)c3ccccc23)C1=O	0	0	0	-	0	0
CCNC(=O)C1=C(O)c2sccc2N(C)S1(=O)=O	0	0	0	0	8.91µM	0
O=C(/C=C/c1cccs1)Nc1nccs1	0	0	0	0	0	0
Cc1ccc(-c2nnc(SCc3cccc(C#N)c3)o2)cc1	0	-	0	-	?	-
CCC(=O)NC(=S)Nc1cccc(NC(=O)c2ccccc2Cl)c1	0	0	0	0	14µM	0
CCCC(=O)NC(=S)Nc1cccc(NC(=O)c2ccccc2Cl)c1	0	0	0	0	11µM	0
SMILES	Glioma ERSR ind	aSyn rescue	Abeta yeast res	AT treatment	TDP43 rescue	Mito fusion yeast
Cc1cc(C)nc(SCC(=O)N2CCc3ccccc32)n1	0	0	0	-	0	-
CCCCNC(=S)N/N=C/C1=CCC2CC1C2(C)C (configuration not stated)	0	0	?	0	0	?
CC(C)N(Cc1nc(-c2ccccc2)no1)C(=O)CN(C)S(=O)(=O)c1ccccc1	0	0	0	0	13µM	0
COCCNc1nc2cc(-c3ccccc3)sc2c(=O)n1C	0	0	0	-	20µM	-
O=C(CCc1cccnc1)NCC1Cc2cccc(-c3ncccn3)c2O1 (configuration not stated)	0	-	-	-	-	-
Cc1cc(OC(=O)N2CCOCC2)cc(C)c1Cl	0	0	0	-	0	0
CCOC(=O)c1[nH]c2c(c1Cc1ccccc1)C(=O)CC(c1ccccc1)C2 (configuration not stated)	0	-	0	-	13µM	-
Cc1cc(C(=O)N2CCN(c3ccc(F)cc3)CC2)c2c(C)nn(-c3cccc(Cl)c3C)c2n1	0	-	0	-	0[9.22 µM]	-
